# IP6K1 inhibitor – inhibitors of human IP6K1. AID 1645851. activity change, % (series mostly up to about 58 µM). 140,000 tested, 0.81% active. IP6K1 kinase, ADP-Glo luminescence, 2 h; stronger effect = lower value; in the data active = activity change below about -25%; also: % is scaled to controls: 0 for no effect and ±100 for the full control effect
#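 ADP-Glo luminescence measures ADP made by human IP6K1 during a 2 h RT reaction with ATP/IP6 (mix at 1.3 mM/130 uM); top library doses 57.5 and 19.1 uM final.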
# SNCA viab count – counter-screen for SNCA expression inhibitors: cell viability; HEK-293-SNCA-luc viability, GF-AFC fluorescence, 24 h; Potency, µM (doses to about 57.1 µM), for the others: at the top dose activity change, negative = cytotoxicity, usual class: cytotoxic; 150,000 tested, 0.12% active;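 also: potency is read from the fitted curve at half-maximal effect; 0% = DMSO-treated cells and -100% = medium-only wells without cells; nearly all actives have a fitted effect of over 30% in size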
#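 Cytotoxicity counterscreen: after 24 h compound treatment of genome-edited SNCA-luciferase HEK-293 cells, live-cell protease substrate GF-AFC read by fluorescence after 30 min; activity scaled between DMSO (0%) and medium-only (-100%), curves Hill-fitted.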
# KDM5B inhibitor – inhibitors of human KDM5B histone demethylase; Q9UGL1; KDM5B demethylase, FDH-coupled NADH fluorescence (FDH is formaldehyde dehydrogenase); Potency, µM (titrated, usually from 57.7 µM), most hits filed as inhibitors; 220,000 tested, 2.6% active; also: potency is read from the fitted curve at half-maximal effect; 0% is about no effect; nearly all actives have a fitted effect of over 70% in size
# Target sequence (Q9UGL1 whole entry, looked up): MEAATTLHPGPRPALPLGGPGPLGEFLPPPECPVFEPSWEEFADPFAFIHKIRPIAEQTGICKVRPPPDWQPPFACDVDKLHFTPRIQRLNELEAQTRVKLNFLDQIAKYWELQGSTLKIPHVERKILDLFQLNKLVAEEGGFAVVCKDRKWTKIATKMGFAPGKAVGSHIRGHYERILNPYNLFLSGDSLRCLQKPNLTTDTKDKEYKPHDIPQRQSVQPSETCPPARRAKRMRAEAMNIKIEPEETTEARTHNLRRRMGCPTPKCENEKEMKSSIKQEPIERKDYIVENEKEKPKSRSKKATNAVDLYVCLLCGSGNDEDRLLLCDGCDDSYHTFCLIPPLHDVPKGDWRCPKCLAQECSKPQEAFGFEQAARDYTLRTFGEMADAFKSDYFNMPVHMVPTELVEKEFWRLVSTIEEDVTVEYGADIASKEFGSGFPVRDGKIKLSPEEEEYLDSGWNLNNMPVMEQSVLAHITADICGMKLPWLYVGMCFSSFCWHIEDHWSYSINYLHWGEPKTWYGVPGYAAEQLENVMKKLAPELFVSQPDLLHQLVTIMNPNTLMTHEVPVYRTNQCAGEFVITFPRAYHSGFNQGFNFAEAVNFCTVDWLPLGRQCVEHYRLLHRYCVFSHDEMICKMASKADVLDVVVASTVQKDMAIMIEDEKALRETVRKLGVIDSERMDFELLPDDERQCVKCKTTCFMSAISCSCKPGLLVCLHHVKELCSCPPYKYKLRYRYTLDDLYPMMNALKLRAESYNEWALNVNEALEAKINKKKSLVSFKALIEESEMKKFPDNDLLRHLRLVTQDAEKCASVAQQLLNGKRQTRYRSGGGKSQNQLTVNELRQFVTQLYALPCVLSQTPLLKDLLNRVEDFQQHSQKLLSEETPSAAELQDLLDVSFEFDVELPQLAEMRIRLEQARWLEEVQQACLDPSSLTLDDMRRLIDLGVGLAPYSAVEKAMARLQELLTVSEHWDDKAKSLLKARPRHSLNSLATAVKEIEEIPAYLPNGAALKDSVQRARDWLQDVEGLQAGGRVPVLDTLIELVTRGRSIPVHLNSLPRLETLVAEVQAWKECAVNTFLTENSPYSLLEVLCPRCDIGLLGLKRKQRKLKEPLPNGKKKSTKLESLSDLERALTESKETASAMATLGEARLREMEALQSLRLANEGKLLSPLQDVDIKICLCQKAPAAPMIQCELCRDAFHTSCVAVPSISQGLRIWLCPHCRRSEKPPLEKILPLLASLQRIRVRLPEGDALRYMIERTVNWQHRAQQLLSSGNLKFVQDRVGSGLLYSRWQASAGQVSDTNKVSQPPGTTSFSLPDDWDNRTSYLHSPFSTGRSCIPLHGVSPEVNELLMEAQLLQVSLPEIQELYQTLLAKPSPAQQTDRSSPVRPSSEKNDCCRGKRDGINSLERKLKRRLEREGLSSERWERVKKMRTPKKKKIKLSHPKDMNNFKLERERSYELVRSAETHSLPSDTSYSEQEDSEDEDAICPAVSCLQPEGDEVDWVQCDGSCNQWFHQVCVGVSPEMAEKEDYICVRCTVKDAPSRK
#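 Coupled FDH/NAD⁺ fluorescence readout. KDM5BΔAP 200 nM final; compound titration, 10 min RT preincubation; substrate mix 12.5 µM H3K4me3, 25 µM 2-OG, 50 µM Fe(II), 100 µM ascorbate, 0.25 mM NAD⁺, 0.25 U/mL FDH; ΔRFU over 30 min.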
# SNCA expr inh – SNCA gene expression inhibition; Potency, µM (top dose mostly 57.2 µM), without a hit: at the highest dose activity change, negative = inhibition, usual class: inhibitors; HEK-293 SNCA-luciferase knock-in, luminescence, 24 h; 140,000 tested, 0.17% active;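 also: potency is read from the fitted curve at half-maximal effect; plate controls were DMSO cells for no effect and cell-free wells for full effect; nearly all actives have a fitted effect of over 45% in size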
# * = called active by the depositor; i = inactive; ? = inconclusive; / = no result given; [ ] = another dose, or the depositor's remark. Most compounds without a hit are left out; they make up all but 3% or so of the library. Unless noted, calls follow the shape of the dose curve; as a rule, active = well fitted curve in the direction sought with a large enough effect; inconclusive = small, poorly fitted or top-dose-only effect, or another doubt; inactive = no such curve, though single readings can be large; an effect the other way counts as inactive or inconclusive.
SMILES,IP6K1 inhibitor,SNCA viab count,KDM5B inhibitor,SNCA expr inh
COc1ccc(-c2nc(C)nc3c2CCN(CC2CC2)CC3)cc1,-1,-6%[87.6 µM],40µM*,2%[87.6 µM]
CC(C)N(Cc1ccccc1)Cc1nnc2cc(-c3nc(-c4ccccc4)no3)ccn12,10,-3%,28µM*,96%
Cc1ccsc1-c1[nH]nc2ncc(-c3ccccc3F)nc12,17,-8%[87.6 µM],i,-8%[87.6 µM]
Cc1ccc([S+](=O)([O-])N2CCN(Cc3ccccc3-c3ccc(C)c(Cl)c3)CC2)cc1,0,5%[12.5 µM],/,-15%
COc1ccc(C2(C(=O)NC3CCCc4c3[nH]c3ccccc43)CCOCC2)cc1 (stereo unspecified),-2,5%,?,-8%
Cc1ccccc1-c1[nH]nc2ncc(-c3cnn(C)c3)nc12,17,-12%[87.6 µM],32µM*,31%[87.6 µM]
O=C(NCc1ccc(F)cc1)c1nc(-c2ccc(Cl)cc2Cl)c2ccccn12,-5,1%,?,-28%
CCOc1ccc(NC(=O)CSc2nnc(-c3ccncc3)n2-c2ccccc2)cc1,5,2%,i,-10%
Cc1cccc(C(=O)Oc2ccc(C3(c4ccc(OC(=O)c5cccc(C)c5)cc4)OC(=O)c4ccccc43)cc2)c1,/,/,i,/
Cc1nccn1CCN(C)c1ccc(-c2nc(COc3ccccc3)no2)cn1,3,5%,22µM*,-30%
COc1ccc(-c2ccc3nnc(CNC(=O)c4ccc(OC)nc4OC)n3n2)cc1,19,-13%,32µM*,15%
COCCCNC(=O)c1cn2cc(-c3cccc(OC)c3)sc2n1,-12,-9%[87.6 µM],/,82%[87.6 µM]
CC(C)(Oc1nn(CC2CCOCC2)c2ccccc12)C(=O)NCCc1ccccc1,6,-22%[87.6 µM],35µM*,-7%[87.6 µM]
N#Cc1cccc(CN2C[C@@H](CO)[C@H](c3ccccn3)C2)c1,6,3%,13µM*,33%
C#CCNC(=O)c1cc(-c2cccc(OC)c2)nc2c1cnn2C,3,/,/,/
C=CCOc1c(OC)ccc2c1CN(CC=C)C(=O)CCN2C[C@@H](O)COCc1ccccc1,-7,/,/,/
O=C(c1cccc2[nH]ccc12)N1CCC(n2cc(-c3nc(-c4ccccc4)no3)nn2)C1 (stereo unspecified),6,-27%,25µM*,6%
O=C(CN1CC(=O)NC1=O)NCc1ccc2[nH]c3c(c2c1)CCCCCC3,15,-4%,22µM*,12%
COCc1ccc2c(c1)c(OC(C)(C)C(=O)NC1CCC(O)CC1)nn2CCC(C)C (stereo unspecified),6,-12%[87.6 µM],32µM*,?
O=C(Cc1ccccc1)Nc1sc2c(c1C(=O)Nc1ccc(Cl)cc1)CCCC2,-30*,0%,?,28%
COc1ccc(-c2cc3c(ccn3C)c(C(=O)NCCc3cnc[nH]3)n2)cn1,-9,-14%[87.6 µM],35µM*,-10%[87.6 µM]
O=C(NC1CCCN(c2ccnc3ccnn23)C1)c1cccc(Br)c1 (stereo unspecified),-2,-14%[87.6 µM],/,5%[87.6 µM]
CNC(=O)c1cc(C2CC2)nc2c1c(C1CCN([S+](=O)([O-])c3cccc(C(F)(F)F)c3)C1)nn2C (stereo unspecified),3,/,/,/
CN(C)c1ccc(-c2nnc([C@H]3CCN(Cc4ccccn4)C3)o2)cc1,20,7%[87.6 µM],35µM*,90%[87.6 µM]
CCn1ncc(C(=O)N[C@@H]2CN(c3ccccn3)C[C@H]2CN(C)C)c1C,5,-12%,32µM*,14%
SMILES,IP6K1 inhibitor,SNCA viab count,KDM5B inhibitor,SNCA expr inh
CC(C)NC(=O)N1CCC(Oc2ccccc2-c2nc(-c3ccccc3)no2)C1 (stereo unspecified),-21,5%,?,7%
CC(=O)N1CCC2(CC1)CCN(c1ncccc1C#N)CC2CO (stereo unspecified),-7,0%,32µM*,5%
COc1ccc(NC(=O)c2cc3n(n2)CC(c2ccc(Cl)cc2)OC3)cc1Cl (stereo unspecified),-7,-15%,25µM*,-10%
CCSc1ncc(CN2CCN(c3ccc4nccn4n3)CC2)cn1,14,3%,28µM*,-31%
Cc1cccc(NC(=O)N2CC(Oc3cccc(-c4nc(C)no4)c3)C2)c1,11,-6%,/,40%
C[S+](=O)([O-])c1ccc(-c2cc(C(=O)NC3CC3)nn3cccc23)cc1,-2,-11%,/,6%
O=C(c1ccc(-c2ccco2)cc1)N1CCOc2ccc(CN3CCN(c4ccccn4)CC3)cc2C1,14,-5%,28µM*,-10%
Cc1ccc(C(=O)N2CCN(c3nccc(Nc4ccccc4F)n3)CC2)cc1,17,-11%,/,?
Cc1nn(-c2ccccc2)nc1C(=O)N[C@H](C)c1onc(C)c1C(=O)O,-13,5%[87.6 µM],32µM*,-13%[87.6 µM]
COc1ccc(C(=O)N2CCc3onc(-c4ccc(C(F)(F)F)cc4)c3C2)o1,11,3%,10µM*,32%
COc1ccccc1Nc1ccnc(N2CCCC(C(=O)NCc3ccc(F)c(F)c3)C2)n1 (stereo unspecified),11,-19%[12.5 µM],/,-18%
Cc1cccn2c3c(c(=O)nc12)C(c1cccc(F)c1)CC(=O)N3 (stereo unspecified),-1,23%,i,37%
CCc1ccc(N2CC(c3noc(-c4ccc(OC)cc4OC)n3)CC2=O)cc1 (stereo unspecified),-1,1%,32µM*,-3%
O=C(c1cccs1)N1CCC(O)(c2ccccc2)[C@H](N2CCCC2)C1 (stereo partly specified),33,-7%,?,32%
O=C(Cc1c[nH]c2ncc(-c3cccc(CO)c3)cc12)N1CCOCC1,-13,1%[87.6 µM],28µM*,6%[87.6 µM]
O=C(NCC(=O)N1CCCC1)c1ccc(-c2cccc(C(F)(F)F)c2)cc1,-8,?,/,-7%
CCOc1ccccc1CN1CCNC(=O)C1CC(=O)NCc1ccco1 (stereo unspecified),-4,1%,?,-5%
CC(NC(=O)c1cccc(C#N)c1)C(=O)N1CCN(c2ccccn2)CC1 (stereo unspecified),1,-2%,25µM*,2%
CCc1ccc(NC(=O)c2cc(-c3ccc[nH]3)n[nH]2)cc1,-3,-1%,i,6%
CC1(C(=O)NCc2cccc(Cl)c2)CCc2cnc(N3CCOCC3)nc21 (stereo unspecified),3,-10%[87.6 µM],35µM*,-28%[87.6 µM]
Cc1nc2ccc(C(=O)NC(C(=O)O)c3c(C)n[nH]c3C)cc2[nH]1 (stereo unspecified),11,-1%,i,32%
O=C(NC1CC1)c1ccc2oc(-c3ccnc(Cl)c3)nc2c1,10,2%[12.5 µM],/,68%[87.6 µM]
O=C(NCc1cccnc1)C1CCN(C(=O)c2ccc(-c3cccs3)cc2)CC1,-4,/,/,/
Fc1ccc2nc([C@H]3CCN(Cc4ccc(F)c(F)c4)C3)[nH]c2c1,4,-22%[87.6 µM],i,-14%[87.6 µM]
Cc1nc2scc(CC(=O)NCCC(C)C)n2c(=O)c1-c1cc(C)n(-c2ccccc2F)n1,6,5%,?,23%
O=[S+]1([O-])c2cnccc2O[C@@H](COCc2ccccc2)CN1Cc1ccccc1,5,-8%[23.9 µM],/,?
COc1ccc(-c2nc(C)nc3c2CCN(CCC(C)C)CC3)cc1,1,-11%,?,4%

# Screens deposited in PubChem BioAssay by National Center for Advancing Translational Sciences (NCATS).
